Screens as filed in PubChem.
This is a sample that favours compounds with a hit; in the whole collection about 12% have one here.
Sm TGR block = inhibitors of Schistosoma mansoni thioredoxin glutathione reductase; Q962Y6; purified TGR, DTNB reduction, TNB absorbance 405 nm; Potency, µM (doses to about 114 µM), without a hit: at the highest dose activity change, negative = inhibition, most hits filed as inhibitors; hit rate 3% among 360,000; AID 485364; also: % is scaled to controls: 0 for no effect and ±100 for the full control effect; nearly all actives have a fitted effect of over 60% in size
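TGR 20 nM + NADPH 100 uM (dispensed conc.), cpd preinc 15 min RT; start with NADPH (500 uM addition) then DTNB (15 mM addition). Kinetic TNB absorbance, 405 nm filter. Four-parameter Hill fit across titration.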
SARS PLP yeast = SARS-CoV PLP inhibition in yeast; hit rate 0.19% among 330,000; AID 485353; Potency, µM (series often up to 32.9 µM), without a hit: top-dose activity, positive = growth rescue, actives largely listed as activators; S. cerevisiae expressing SARS-CoV PLpro, growth rescue; calls by dose curve; also: 0% is about no effect; nearly all actives have a fitted effect of over 55% in size
AmpC inh detg = blocks E. coli AmpC beta-lactamase in detergent assay; hit rate 0.041% among 370,000; Potency, µM (highest dose often 114 µM), for the others: at the top dose activity change, negative = inhibition, actives largely listed as inhibitors; P00811; AmpC hydrolysis of nitrocefin, absorbance 480 nm, 0.01% Triton; AID 485294;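 also: 0% = no-compound wells and -100% = no-enzyme wells; nearly all actives have a fitted effect of over 25% in size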
Target sequence (P00811 whole entry, looked up): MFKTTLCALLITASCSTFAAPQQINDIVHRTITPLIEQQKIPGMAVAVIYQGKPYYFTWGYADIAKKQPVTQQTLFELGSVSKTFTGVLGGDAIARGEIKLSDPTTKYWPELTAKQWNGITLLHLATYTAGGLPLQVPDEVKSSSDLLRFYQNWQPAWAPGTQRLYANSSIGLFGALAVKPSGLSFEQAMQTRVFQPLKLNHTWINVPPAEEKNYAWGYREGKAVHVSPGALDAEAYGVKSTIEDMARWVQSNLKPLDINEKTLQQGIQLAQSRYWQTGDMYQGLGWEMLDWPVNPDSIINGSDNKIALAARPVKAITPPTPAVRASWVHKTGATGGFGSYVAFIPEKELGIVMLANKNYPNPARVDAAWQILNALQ
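20 mM phosphate pH 7.0 + 0.01% (detergent screen) or 0.0001% Triton X-100; 5.3 nM AmpC reagent; cpd preinc 15 min RT; nitrocefin (800 uM stock) to start; A480 q20 s × 4 min; Activity was normalised to no-enzyme and no-compound control wells.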
Pf growth 96h = P. falciparum growth inhibition at 96 hours. Potency, µM (highest dose often 28.7 µM), inactives show top-dose activity change, negative = inhibition, most hits filed as inhibitors. hit rate 6.9% among 320,000. AID 504834. P. falciparum luciferase reporter growth, 96 h; also: % is scaled to controls: 0 for no effect and ±100 for the full control effect
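P. falciparum expressing integrated firefly luciferase, in erythrocytes at 2% hematocrit, 0.05% parasitemia, incubated with compounds 96 h at 37 C, 5% CO2. Growth inhibition read as loss of luminescence; two-generation exposure targets delayed-death apicoplast inhibitors.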
AmpC no deterg = blocks E. coli AmpC beta-lactamase in detergent-free assay; P00811; AmpC nitrocefin hydrolysis, absorbance 480 nm, 0.0001% Triton; Potency, µM (series often up to 57.1 µM), inactives show at the top dose activity change, negative = inhibition, most hits filed as inhibitors; hit rate 0.52% among 330,000;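 also: plate controls were no compound for no effect and no enzyme for full effect; nearly all actives have a fitted effect of over 20% in size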
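AmpC (5.3 nM in the dispensed reagent) in 20 mM phosphate pH 7.0 with 0.01% (detergent screen) or 0.0001% Triton X-100 was preincubated with compounds for 15 min at room temperature. Nitrocefin was then added from an 800 uM solution, and hydrolysis was followed at 480 nm.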
Pf growth 48h = inhibits P. falciparum growth in the first generation, 48 h | Potency, µM (series often up to 28.7 µM), for the others: top-dose activity change, negative = inhibition, most hits filed as inhibitors | hit rate 5.9% among 310,000 | P. falciparum luciferase growth in erythrocytes, 48 h; also: % is scaled to controls: 0 for no effect and ±100 for the full control effect
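Parasite viability was followed by luminescence of a genomically integrated firefly luciferase. Cultures held 0.1% parasitemia at 2% hematocrit (final), incubated under 5% CO2 at 37 C.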
Numbers without * were called inactive; ? = inconclusive; · = not tested or not shown. Unless noted, calls follow the shape of the dose curve; as a rule, active = well fitted curve in the direction sought with a large enough effect; inconclusive = small, poorly fitted or top-dose-only effect, or another doubt; inactive = no such curve, though single readings can be large; an effect the other way counts as inactive or inconclusive. Potency is read from the fitted curve at half-maximal effect.

SMILES	Sm TGR block	SARS PLP yeast	AmpC inh detg	Pf growth 96h	AmpC no deterg	Pf growth 48h
O=c1c2c(nc3n1CCCCC3)-c1ccccc1CC21CCCCC1	5%	10%	?	8.3µM*	-11%	-17%
Cc1nn(CC(=O)Nc2cc(S(=O)(=O)N(C)C)ccc2Cl)c(C)c1[N+](=O)[O-]	0%	-1%	-5%	?	-32%	-7%
c1csc(C(c2nnnn2C2CCCC2)N2CCCC3(CCCCC3)C2)c1 (configuration not stated)	-7%	-29%	4%	·	-32%	2.1µM*
O=C(NC1=NCCS1)C1CCN(S(=O)(=O)c2cc([N+](=O)[O-])ccc2Cl)CC1	·	-8%	·	·	-8%	·
CC(C)C(=O)NNC(=O)c1ccccn1	-3%	-2%	-8%	13µM*	-14%	?
Cc1cc2c(cc1S(=O)(=O)Nc1ccc(C(C)C)cc1)OCCN2C	5%	5%	13%	12µM*	-36%	?
CCN(C(=O)CSc1nc2ccccc2c(=O)n1Cc1ccc(C)cc1)C1CCS(=O)(=O)C1 (configuration not stated)	1%	30%	?	?	?	-2%
CC(=O)c1cc(NC(=O)c2ccc(C)cc2)c(=O)oc1C	40µM*	-5%	-5%	112%	-24%	105%
CCC1CCCCN1C(=O)COc1ccccc1NC(C)=O (configuration not stated)	50µM*	-3%	-1%	33%	11%	-16%
O=C(CSc1nc2ccc(Nc3nc(N4CCOCC4)nc(N4CCOCC4)n3)cc2s1)Nc1ccccc1F	-17%	1%	-5%	10µM*	-15%	?
CC1=Nc2cc(C(=O)NCCN3CCOCC3)ccc2Sc2c(C)ccc(C)c21	2%	-7%	-13%	12µM*	187%	?
O=C(NCc1ccc(Cl)cc1)C(=O)Nc1cccc(Br)c1	-8%	·	3%	·	·	·
COc1ccc(Cn2c(O)c(C=Nc3ccccc3)c3ccccc3c2=O)cc1	-1%	13%	-3%	?	-21%	?
COc1ccccc1NC(=O)C(C)N1CCN(C/C=C/c2ccccc2)CC1 (configuration not stated)	-6%	-6%	?	17%	120%	13µM*
COc1ccccc1Nc1c2c(nc3ccccc13)CCC2	0%	0%	4%	?	-10%	8.3µM*
COc1cc(O)c(C(CC(=O)N2CCOCC2)c2ccc3c(c2)OCO3)c(OC)c1 (configuration not stated)	-5%	-1%	-3%	17%	-1%	?
COc1ccc(C)cc1-n1nnc(S(=O)(=O)c2ccc(C)cc2)c1C	7%	·	-4%	·	·	·
CSc1ncccc1C(=O)NC(C)CCc1ccccc1 (configuration not stated)	0%	-2%	2%	2%	5%	8%
O=C(NC1CCCN(Cc2ccc(Cl)cc2)C1)c1c(F)cccc1F (configuration not stated)	-12%	5%	1%	?	-42%	43%
CCc1nnc(SCc2nc(-c3ccc(OC)c(OC)c3)oc2C)c2cc3sc(C)cc3n12	-8%	·	-9%	·	·	·
CN(C)/C=C(/C(=O)c1ccc(Cl)cc1)S(=O)(=O)c1ccc(Cl)cc1	3%	-4%	-18%	-1%	-34%	6%
O=C(c1ccc([N+](=O)[O-])o1)N1CCN(c2nc3ccc(F)cc3s2)CC1	-2%	0%	-13%	1.2µM*	-10%	2.3µM*
CCCNC(=O)CCCCn1c(=S)[nH]c2c([nH]c3ccc(OC)cc32)c1=O	-1%	-3%	-14%	-1%	-3%	198%
CCC(=O)N1c2ccccc2CC1C(=O)NCc1ccccc1Cl (configuration not stated)	6%	·	11%	·	·	·
CCOC(=O)N/N=C/c1c(C)nn(-c2ccccc2Cl)c1Cl	3%	-14%	-15%	10µM*	-14%	?
SMILES	Sm TGR block	SARS PLP yeast	AmpC inh detg	Pf growth 96h	AmpC no deterg	Pf growth 48h
CCCCOCCCn1cnc2c([nH]c3cc(OC)ccc32)c1=O	7%	-5%	-17%	39%	-8%	-1%
CCOC(=O)c1cccc(NC(=O)COc2ccc3c(C)cc(=O)oc3c2)c1	-1%	·	11%	·	·	·
O=C(CSc1nc2ccccc2s1)Nc1cc(S(=O)(=O)N2CCOCC2)ccc1Cl	-8%	-15%	-8%	?	-12%	?
CCc1cc(=O)oc2c(C)c(OCC(=O)NC3CC(C)(C)NC(C)(C)C3)ccc12	-6%	2%	-1%	10µM*	-12%	?
COc1ccc(/C=C/C(=O)NCCc2c[nH]c3ccccc23)cc1OC	-4%	-1%	1%	15µM*	-22%	8.3µM*
Cc1ccc(-n2nc(C)c3c2OC(N)=C(C#N)C3c2ccc(F)cc2)cc1 (configuration not stated)	8%	1%	6%	·	-24%	4%
O=C(NCc1ccccc1)c1cccc(Nc2nc3ccccc3n3nnnc23)c1	-2%	·	22%	·	·	·
Cc1cc(C)c(S(=O)(=O)c2ccccc2Cl)c(=O)[nH]1	1%	-1%	-15%	?	-25%	·
C=CCOc1c(OC)cc(/C=N/Nc2cccc(C(=O)O)c2)c(Br)c1Br	56µM*	-29%	1%	43%	-32%	50%
O=C(NC1CC1)C1CCN(S(=O)(=O)c2cc(Cl)ccc2Cl)CC1	9%	0%	0%	0.083µM*	-15%	-4%
CC(C)(C)c1ccc(C(=O)NCCC(=O)NNC(=O)COc2ccccc2F)cc1	·	-17%	·	·	114%	·
CSCCC(NC(=O)COc1ccccc1)C(=O)N1CCCC(C)C1 (configuration not stated)	-22%	-3%	2%	29%	31%	-2%
CCN(CC)C(=O)CSc1nc2ncccc2[nH]1	0%	5%	0%	12µM*	-14%	36%
O=C(CCS(=O)(=O)c1ccccc1)Nc1nc2cc3c(cc2s1)OCCO3	10µM*	2%	3%	5.2µM*	-3%	-36%
